In ChEMBL document CHEMBL4513216, “Probing the Open Global Health Chemical Diversity Library for Multistage-Active Starting Points for Next-Generation Antimalarials” (ACS Infect Dis, 2020):
About 2,700 (4%) of roughly 68,000 compounds showed an effect of 50% or more. Only a selection was taken, and strong results are over-represented in it overall.

What follows are compounds tested on Plasmodium berghei (assay: Screen against P. berghei liver stage (PbLuc), transformed with Luciferase, at 2uM). Conditions: tested at 2 uM.
Format: functional, HepG2
In the case of `O=C(O)[C@H]1OCC(=O)N(Cc2cccc(F)c2)[C@@H]1c1ccc(Cl)cc1`, the INHIBITION is reported as -4.48%. With `CCn1cnnc1C1CCN(C(=O)c2ccc3ccccc3n2)CC1` the INHIBITION was -6.48%. Work on `COc1ncccc1CNC(=O)NCCNC(=O)c1ccco1` yielded an INHIBITION of 39.92%. `CC(C)C[C@@H](CO)n1cc(-c2cncnc2)nn1` gave an INHIBITION of 26.99%. Compound `CC(=O)c1cc(CC(=O)NCc2cccc(F)c2F)cs1` has an INHIBITION of 36.26%. For `COC(=O)[C@@H]1Cc2ncn(C)c2CN1S(=O)(=O)c1ccc(C)cc1`, the INHIBITION was 6.24%. Compound `Cn1cc(Cl)c(C(=O)N2CCC(N3CCc4ccccc4C3)CC2)n1` has an INHIBITION of 18.63%. `CCN(Cc1ccc2c(c1)OCO2)C(=O)c1ccc(C)[nH]c1=O` was tested, and the INHIBITION was 0.26%. For `Cc1cccc(C)c1Oc1ncccc1CNC(=O)C1(C)CCCNC1` (stereo unspecified), the INHIBITION was 50.32%. Compound `CNS(=O)(=O)c1ccc(CNC(=O)c2cccc(C)n2)cc1` has an INHIBITION of -9.17%. Work on `COCCn1/c(=N\C(=O)CN(C)S(C)(=O)=O)sc2cc(OC)ccc21` yielded an INHIBITION of 11.87%. `Cc1cccc(CN2CCO[C@H]3[C@H](Oc4ccccn4)CC[C@@H]32)n1` was tested, and the INHIBITION was 64.44%. With `COc1c(CNC2CCN(c3ccccn3)CC2)c(C(C)C)nn1C` the INHIBITION was -11.2%. With `Cc1ccc(CCN2CCCC23Cc2ccccc2CNC3=O)cc1` (stereo unspecified) the INHIBITION was 57.24%. `O=C(c1ccco1)N1CCOCC2(CCN(C3CCOCC3)C2)C1` (stereo unspecified) gave an INHIBITION of -68.56%. Compound `CNS(=O)(=O)c1ccc(C(=O)NCCNc2ncccn2)cc1` has an INHIBITION of -75.02%. For `Cc1nn(C)cc1CN1CCCC(n2c(=O)oc3ccc(Cl)cc32)C1` (stereo unspecified), the INHIBITION was 13.17%. With `CN(C)CC1CN(c2ncnc3ccsc23)CCO1` (stereo unspecified) the INHIBITION was 44.6%. For `Cc1n[nH]c2ncc(CNC3CCCN(c4ncccn4)C3)cc12` (stereo unspecified), the INHIBITION was 42.17%. `CCOc1ncccc1CNC(=O)c1cc(C)on1` was tested, and the INHIBITION was 22.75%. With `NC(=O)CCOc1ccc(NC(=O)c2ccccc2OC(F)F)cc1` the INHIBITION was 58.14%. Compound `Cc1sc2nc(CCN)nc(N3CCN(S(C)(=O)=O)CC3)c2c1C` has an INHIBITION of 20.77%. `Fc1ccc(CNCc2nnc3n2CC(C(F)(F)F)CC3)cc1` (stereo unspecified) gave an INHIBITION of 0.85%. `COc1cccc(OCC2CCCN(C(=O)Cc3cccc(O)c3)C2)c1` (stereo unspecified) gave an INHIBITION of 79.21%. For `Cc1occc1C(=O)N1CCC(C(O)c2ccc(Cl)cc2)CC1` (stereo unspecified), the INHIBITION was 59.03%. `O=C(Cc1cccs1)NCC1(O)CCc2ccccc2C1` (stereo unspecified) gave an INHIBITION of 24.6%. Work on `COc1ccc2c(c1)C1(CCNCC1)CC2NC1CC1` (stereo unspecified) yielded an INHIBITION of 0%. In the case of `Cc1cnn(CC2CCCCN2Cc2ncc(C(C)(C)C)o2)c1` (stereo unspecified), the INHIBITION is reported as 30.91%. `Cc1nc(CNC(=O)NC2CCN(c3ncccn3)CC2)cs1` showed an INHIBITION of 56.78%. Work on `O=C(c1cc(Cl)c[nH]1)N1CCN(CCc2ccccn2)CC1` yielded an INHIBITION of -5.61%. For `O=C(Nc1cccnc1)[C@@H]1C[C@H]2OCC[C@H]2N(Cc2nccs2)C1`, the INHIBITION was 1.06%. With `CC(C)n1nc(O)c2c1NC(=O)CSC2c1cnn(C)c1` (stereo unspecified) the INHIBITION was 6.9%. Work on `CCN1CC2(CNCCN(C(=O)Nc3ccccc3)C2)CC1=O` (stereo unspecified) yielded an INHIBITION of 17.77%. `CCn1cc(NC(=O)NCc2ccc(CN3CCOCC3)cc2)cn1` was tested, and the INHIBITION was 17.39%. Compound `Cc1ccc(C)c(OC(C)C(=O)NCc2cccnc2)c1` (stereo unspecified) has an INHIBITION of 50.98%. With `O=C(CN1CCCC1CC(=O)c1ccccc1)NCc1ccccn1` (stereo unspecified) the INHIBITION was -47.19%. `CC(C)CC(CNC(=O)NCc1cc[nH]n1)N1CCOCC1` (stereo unspecified) showed an INHIBITION of 40.29%. Work on `Cc1noc(C)c1CN1CC[C@H]2OCC[C@@H](C(=O)N3CCCO3)[C@H]2C1` yielded an INHIBITION of 59.08%. With `Cc1nnsc1CN(C)C(=O)CCn1cnc2ccccc21` the INHIBITION was -40.44%. With `Cn1ncnc1-c1ccnc(N2CCC(C(O)c3cccs3)CC2)n1` (stereo unspecified) the INHIBITION was 39.98%. For `Cc1ccc2c(c1)C(=O)NCC1(CCN(Cc3ccccc3)CC1)O2`, the INHIBITION was 34.9%. With `COc1c(CNCc2ccc(N3CCCC3)nc2)c(C(C)C)nn1C` the INHIBITION was 20.57%. `NC1CCc2c(ccc(=O)n2CC2CC2)C1` (stereo unspecified) showed an INHIBITION of 24.86%. With `CCN1CCCC1CN(Cc1cc[nH]n1)CC1CCN(CCOC)CC1` (stereo unspecified) the INHIBITION was 18.63%. `Clc1ccc(-c2nnc([C@H]3CCN(C4CCCCC4)C3)o2)cc1` gave an INHIBITION of -57.27%. Work on `O=C(O)CC1COCCN1CCCc1ccccc1` (stereo unspecified) yielded an INHIBITION of 3.35%. With `COc1cc(OC)cc(C(=O)NCCCNc2ncccn2)c1` the INHIBITION was 57.75%. With `Cc1nc2c(c(NCCc3nccs3)n1)CCN(CC1CC1)CC2` the INHIBITION was -28.09%. In the case of `O=C(c1cnccn1)N1CC[C@H]2[C@H]1CCN2S(=O)(=O)C1CC1`, the INHIBITION is reported as -17.44%. Compound `CC(C)c1ccc(NS(=O)(=O)C=c2[nH]c(=O)n3cccc3c2=O)cc1` has an INHIBITION of 9.43%. Compound `Cn1nc(Br)c2c(NCCNc3ncccn3)ncnc21` has an INHIBITION of 33.11%. For `O=C(Nc1cnccn1)[C@@H]1COC[C@H]2CN(C3CCCC3)C[C@H]21`, the INHIBITION was -31.17%. For `CNc1nc(CNC(=O)Nc2cccc(C)c2Cl)cs1`, the INHIBITION was 15.4%. `N#Cc1ccccc1CN1C[C@H]2CC[C@@H](C1)N(CC1CCC1)C2=O` showed an INHIBITION of -39.43%. `CN(CCCc1ccc(C(F)(F)F)cc1)Cc1nccn1C` gave an INHIBITION of 59.08%. In the case of `O=C(NCC(F)(F)F)C1CCCN(Cc2ccno2)C1` (stereo unspecified), the INHIBITION is reported as 20.32%. In the case of `O=C(CCCC(=O)NCc1cccc(Br)c1)NCCN1CCCC1`, the INHIBITION is reported as -32.11%. For `COc1cccc(S(=O)(=O)NC(=O)CCC2CCCC2)c1`, the INHIBITION was 37.68%. In the case of `c1ccc(CN2CCNCC(Cc3cnccn3)C2)cc1` (stereo unspecified), the INHIBITION is reported as 6.19%. `CC(=O)N(Cc1ncc(C)o1)C1CCN(Cc2cccnc2)C1` (stereo unspecified) was tested, and the INHIBITION was 41.72%. Work on `O[C@@H]1C[C@@H](c2nc(-c3ccc(F)cc3)no2)N(C2CCOCC2)C1` yielded an INHIBITION of 51.2%. `CCS(=O)(=O)CC(=O)Nc1ccccc1N1CCc2ccccc21` showed an INHIBITION of 6.07%. Work on `CC(C)N1CCN(C(=O)Cc2csc(-c3ccco3)n2)CC1` yielded an INHIBITION of 28.18%. `CCOc1ccccc1N1CCN(C(=O)NCc2cc[nH]n2)CC1` gave an INHIBITION of 56.02%. With `COCCN1CCOCC2(CCN(c3cnccn3)CC2)C1` the INHIBITION was 50.85%. Work on `CCN(CC)Cc1cc(C(=O)N2CCC3(CC2)NCCNC3=O)c(C)o1` yielded an INHIBITION of 64.71%. `Cc1cccc(CNC(Cc2ccsc2)c2nc(C)c(C)s2)n1` (stereo unspecified) was tested, and the INHIBITION was 8.75%. Work on `Cc1ccc(OCC2CCCN(C(=O)Cn3ccccc3=O)C2)cc1` (stereo unspecified) yielded an INHIBITION of 45.14%. `CCCn1nccc1S(=O)(=O)N1CCC2(CCCN(C(C)C)C2=O)C1` (stereo unspecified) was tested, and the INHIBITION was 38.67%. `CC(C)(C(=O)NCC(=O)N1CCCC1)c1ccccc1F` was tested, and the INHIBITION was 5.47%. `O=S(=O)(C1CC1)N1CCc2onc(COc3ccccn3)c2C1` showed an INHIBITION of 16.03%. With `Cc1cc(CN2C[C@@H]3CN(C(=O)c4ccsc4)CCO[C@@H]3C2)no1` the INHIBITION was -89.19%. `CN(c1ccc(F)cc1)S(=O)(=O)c1cc2c(c(C(=O)O)c1)OCCO2` showed an INHIBITION of 26.75%. Compound `COc1ccc(OCc2cc(C(=O)N3CC=CC3)n[nH]2)c(Cl)c1` has an INHIBITION of 27.77%. `CCc1n[nH]c(C2CN(C(=O)c3ccc(Cl)cn3)CCO2)n1` (stereo unspecified) showed an INHIBITION of 22.69%. Compound `COc1ccc(C)cc1-n1c(COC(C)C)n[nH]c1=O` has an INHIBITION of -19.78%. With `CC(C)c1noc(CS(=O)(=O)CC(=O)NCCOc2ccccc2)n1` the INHIBITION was -38.35%. `COc1cc(C(=O)N2CCCS2(=O)=O)ccc1OC(C)C` gave an INHIBITION of 21.12%. In the case of `CCn1cc(NC(=O)NC2CCCc3c2cnn3CCO)cn1` (stereo unspecified), the INHIBITION is reported as 56.57%. In the case of `CSC1(CNC(=O)c2ccn(-c3ccccc3F)n2)CCOCC1`, the INHIBITION is reported as -5.41%. Compound `Cc1nccn1-c1ccc(NC(=O)C2CCCN2Cc2c[nH]cn2)cc1` (stereo unspecified) has an INHIBITION of 31.51%. With `COCCN1CCC2(CC1)CC(CC(N)=O)c1ccc(F)cc12` (stereo unspecified) the INHIBITION was 53.06%. `CN(C)CCNC(=O)c1ccc(OC2CCN(C(=O)CO)CC2)c(Cl)c1` was tested, and the INHIBITION was 14.63%. `COCCN(Cc1cccc(OCCO)c1)Cc1ccccc1F` was tested, and the INHIBITION was 58.42%. Compound `Cc1ccc(-c2cn[nH]c2C2CCCN(c3ccnc(C)n3)C2)cc1` (stereo unspecified) has an INHIBITION of -8.3%. In the case of `O=C(c1ccc(S(=O)(=O)NC2CCC2)cc1)N1CC[C@H]2CNC[C@H]21`, the INHIBITION is reported as -13.8%. `O=C(C1CCC1)N1CCCn2nc(CNc3ncccn3)cc2C1` showed an INHIBITION of 52.47%. `CC(C)COCCC(=O)Nc1cccnc1-n1cncn1` was tested, and the INHIBITION was 22.88%. `CC(NC(=O)Nc1ccc(-n2cncn2)cc1)C(=O)NC(C)(C)C` (stereo unspecified) showed an INHIBITION of 12.01%. `Cc1ccc(CNC(=O)NC(C)Cn2cccn2)cn1` (stereo unspecified) gave an INHIBITION of 49.01%. In the case of `Cc1noc(C)c1CCC(=O)NC(C)c1nnc2n1CCC2` (stereo unspecified), the INHIBITION is reported as 20.31%. In the case of `CC(C)N(C)Cc1cn2c(n1)CN(C(=O)Cc1ccccc1)CC2`, the INHIBITION is reported as -47.56%. Compound `CCC(CC)NC(=O)c1ccc2c(c1)C(c1nc[nH]n1)CN2S(C)(=O)=O` (stereo unspecified) has an INHIBITION of 36.34%. With `CC(CNC(=O)N1CCNC(=O)CC1)Cc1cccs1` (stereo unspecified) the INHIBITION was 57.59%. `O=C(CCCc1nnc(-c2ccccc2)o1)N1CCN(C2CC2)CC1` was tested, and the INHIBITION was 21.64%. For `COc1cc2c(cc1-c1nc3c(cnn3C(C)C)[nH]1)OCO2`, the INHIBITION was 60.13%. With `CCN(Cc1cccc(C)c1)Cn1nc(C)c2c(C)onc2c1=O` the INHIBITION was -1.02%. Work on `NS(=O)(=O)CCNC(=O)c1nnn(-c2ccccc2)c1C1CC1` yielded an INHIBITION of 2.39%. `O=S(=O)(c1cccc(F)c1)N1C[C@H]2CC[C@@H](C1)N(Cc1ccccc1)C2` was tested, and the INHIBITION was -13.58%. Work on `O=C1CN(C(=O)CNC(CC(F)(F)F)c2ccc(F)cc2)CCN1` (stereo unspecified) yielded an INHIBITION of 7.05%. Compound `Cc1cnn(C2CCCN(C(=O)c3ccc(N(C)C)nn3)C2)c1` (stereo unspecified) has an INHIBITION of 69.41%. `Cc1noc(C)c1CN1CC[C@H]2OCC[C@@H](C(=O)N3CCCO3)[C@@H]2C1` was tested, and the INHIBITION was -13.8%. Compound `Cc1ccccc1CN(C)C(=O)CN1CCOC(Cn2cncn2)C1` (stereo unspecified) has an INHIBITION of 2.07%. Work on `Cc1cccc(CN2CCc3onc(Cn4cccc4)c3C2)n1` yielded an INHIBITION of 15.36%. `Cc1ccc2c(c1)C(=O)NCC1(CCN(C(=O)c3cc(C)no3)CC1)O2` was tested, and the INHIBITION was 9.51%. Work on `Cc1nc(CNC(=O)C(C)Oc2ccccc2F)no1` (stereo unspecified) yielded an INHIBITION of -8.04%.
